# About 83,000 compounds went through this panel and 20% of them were active in at least one assay; those are over-represented in the sample as a whole.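 Activity criterion: percent growth below 10, measured after cells in 96-well plates were exposed to a single compound concentration for 48 hours.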 A number with no mark means an inactive call. Active and inactive are the calls of the source.
# Experiments:
# Test in all cases: NCI-60 one-dose screen, 48 h (100 = growth as untreated, 0 = no growth, -100 = all killed)
# [1] = tested on: NCI-H23 lung
# [2] = tested on: NCI-H226 lung
# [3] = tested on: NCI-H322M lung
# [4] = tested on: HOP-62 NSCLC
# [5] = tested on: NCI-H460 lung
# [6] = tested on: HOP-92 NSCLC
# [7] = tested on: A549/ATCC NSCLC
# [8] = tested on: 786-0 renal
# [9] = tested on: COLO 205 colon
# [10] = tested on: DU-145 prostate
# [11] = tested on: MALME-3M melanoma
# [12] = tested on: MDA-MB-231 breast
# [13] = tested on: RXF 393 renal
# [14] = tested on: SF-268 CNS
# [15] = tested on: SF-295 CNS
# [16] = tested on: SF-539 CNS
# [17] = tested on: UACC-257 melanoma
# [18] = tested on: M14 melanoma
# [19] = tested on: NCI-H522 lung; details: 10 µM unless noted
# [20] = tested on: K-562 leukemia; details: 10 µM unless noted
structure (smiles),measurement,setting,value
CC/C(=C(\c1ccc(O)cc1)c1ccc(OCCNC)cc1)c1ccccc1,growth,[1]; 1 µM,98.9%
same,growth,[1]; 10 µM,96.5%
same,growth,[2]; 1 µM,85.9%
same,growth,[2]; 10 µM,74.7%
same,growth,[3]; 1 µM,100%
same,growth,[3]; 10 µM,102%
same,growth,[4]; 1 µM,97.8%
same,growth,[4]; 10 µM,96.8%
same,growth,[5]; 1 µM,118%
same,growth,[5]; 10 µM,69.2%
same,growth,[6]; 1 µM,80.2%
same,growth,[6]; 10 µM,65.1%
same,growth,[7]; 1 µM,93.9%
same,growth,[7]; 10 µM,88.2%
same,growth,[8]; 1 µM,89.7%
same,growth,[8]; 10 µM,76.7%
same,growth,[9]; 1 µM,116%
same,growth,[9]; 10 µM,91%
same,growth,[10]; 1 µM,103%
same,growth,[10]; 10 µM,83.6%
same,growth,[11]; 1 µM,88.6%
same,growth,[11]; 10 µM,91%
same,growth,[12]; 1 µM,96.3%
same,growth,[12]; 10 µM,82.5%
same,growth,[13]; 1 µM,103%
same,growth,[13]; 10 µM,82.4%
same,growth,[14]; 1 µM,104%
same,growth,[14]; 10 µM,79.8%
same,growth,[15]; 1 µM,99.6%
same,growth,[15]; 10 µM,96.4%
same,growth,[16]; 1 µM,93.6%
same,growth,[16]; 10 µM,85.2%
same,growth,[17]; 1 µM,95.3%
same,growth,[17]; 10 µM,97.2%
same,growth,[18]; 1 µM,107%
same,growth,[18]; 10 µM,-18.8% (active)
Cc1cccc(-c2ccccc2Oc2ccc3nnc(Cl)n3n2)c1,growth,[1]; 10 µM unless noted,96.8%
same,growth,[2]; 10 µM unless noted,103%
same,growth,[3]; 10 µM unless noted,99.9%
same,growth,[4]; 10 µM unless noted,114%
same,growth,[5]; 10 µM unless noted,109%
same,growth,[6]; 10 µM unless noted,130%
same,growth,[19],102%
same,growth,[7]; 10 µM unless noted,98.7%
same,growth,[8]; 10 µM unless noted,98.8%
same,growth,[9]; 10 µM unless noted,127%
same,growth,[10]; 10 µM unless noted,111%
same,growth,[20],103%
same,growth,[11]; 10 µM unless noted,94.4%
same,growth,[12]; 10 µM unless noted,107%
same,growth,[13]; 10 µM unless noted,107%
same,growth,[14]; 10 µM unless noted,106%
same,growth,[15]; 10 µM unless noted,95.3%
same,growth,[16]; 10 µM unless noted,98.8%
same,growth,[17]; 10 µM unless noted,99%
same,growth,[18]; 10 µM unless noted,97.6%
Cc1cccc(C)c1Nc1nnc(-c2c[nH]c3ccccc23)o1,growth,[1]; 10 µM unless noted,88.8%
same,growth,[2]; 10 µM unless noted,78.9%
same,growth,[3]; 10 µM unless noted,98%
same,growth,[4]; 10 µM unless noted,83.1%
same,growth,[5]; 10 µM unless noted,99.7%
same,growth,[6]; 10 µM unless noted,89.9%
same,growth,[19],89.4%
same,growth,[7]; 10 µM unless noted,98.1%
same,growth,[8]; 10 µM unless noted,105%
same,growth,[9]; 10 µM unless noted,110%
same,growth,[10]; 10 µM unless noted,107%
same,growth,[20],98.4%
same,growth,[11]; 10 µM unless noted,78.4%
same,growth,[12]; 10 µM unless noted,79.1%
same,growth,[13]; 10 µM unless noted,108%
same,growth,[14]; 10 µM unless noted,104%
same,growth,[15]; 10 µM unless noted,96%
same,growth,[16]; 10 µM unless noted,94.1%
same,growth,[17]; 10 µM unless noted,95.7%
COc1cc(/C=C/C(=O)c2ccc(S(=O)(=O)NCCNc3nc(N(C)C)nc(N4CCOCC4)n3)cc2)cc(OC)c1OC,growth,[1]; 10 µM unless noted,3.66% (active)
same,growth,[2]; 10 µM unless noted,11.5%
same,growth,[3]; 10 µM unless noted,57.2%
same,growth,[4]; 10 µM unless noted,-19.1% (active)
same,growth,[5]; 10 µM unless noted,-100% (active)
same,growth,[6]; 10 µM unless noted,50.1%
same,growth,[19],-100% (active)
same,growth,[7]; 10 µM unless noted,26.5%
same,growth,[8]; 10 µM unless noted,-65.1% (active)
same,growth,[9]; 10 µM unless noted,28.3%
same,growth,[10]; 10 µM unless noted,13.8%
same,growth,[20],-67.8% (active)
same,growth,[11]; 10 µM unless noted,41.2%
same,growth,[12]; 10 µM unless noted,-82% (active)
same,growth,[13]; 10 µM unless noted,-100% (active)
same,growth,[14]; 10 µM unless noted,-3.35% (active)
same,growth,[15]; 10 µM unless noted,-68.1% (active)
same,growth,[16]; 10 µM unless noted,-87.3% (active)
same,growth,[17]; 10 µM unless noted,-26.5% (active)
FC(F)(F)c1cc2c(Cl)ncnc2n1CCN1CCOCC1,growth,[1]; 10 µM unless noted,62.9%
same,growth,[2]; 10 µM unless noted,91.4%
same,growth,[3]; 10 µM unless noted,74.9%
same,growth,[4]; 10 µM unless noted,91.5%
same,growth,[5]; 10 µM unless noted,86%
same,growth,[6]; 10 µM unless noted,107%
same,growth,[19],-80.3% (active)
same,growth,[7]; 10 µM unless noted,92.3%
same,growth,[8]; 10 µM unless noted,99.3%
same,growth,[9]; 10 µM unless noted,79.5%
same,growth,[10]; 10 µM unless noted,73.6%
same,growth,[20],0.361% (active)
same,growth,[11]; 10 µM unless noted,88.1%
same,growth,[12]; 10 µM unless noted,56.4%
same,growth,[13]; 10 µM unless noted,100%
same,growth,[14]; 10 µM unless noted,64.5%
same,growth,[15]; 10 µM unless noted,86.7%
same,growth,[16]; 10 µM unless noted,87%
same,growth,[17]; 10 µM unless noted,75.5%
Cc1cc(Cl)ccc1NC(=O)Nc1ccc(-c2ccc3c(c2)NC(=O)/C3=C\c2ccc[nH]2)cc1,growth,[1]; 10 µM unless noted,74.4%
same,growth,[2]; 10 µM unless noted,107%
same,growth,[3]; 10 µM unless noted,98.6%
same,growth,[4]; 10 µM unless noted,99.6%
same,growth,[5]; 10 µM unless noted,66.8%
same,growth,[6]; 10 µM unless noted,115%
same,growth,[19],103%
same,growth,[7]; 10 µM unless noted,105%
same,growth,[8]; 10 µM unless noted,105%
same,growth,[9]; 10 µM unless noted,130%
same,growth,[10]; 10 µM unless noted,96.3%
same,growth,[20],83.3%
same,growth,[11]; 10 µM unless noted,99.9%
same,growth,[12]; 10 µM unless noted,108%
same,growth,[13]; 10 µM unless noted,122%
same,growth,[14]; 10 µM unless noted,109%
same,growth,[15]; 10 µM unless noted,105%
same,growth,[16]; 10 µM unless noted,91.9%
same,growth,[17]; 10 µM unless noted,117%
CCCCCCCCCCCCCCCCCC(=O)Nc1ccc(OC)cc1,growth,[1]; 10 µM unless noted,105%
same,growth,[2]; 10 µM unless noted,103%
same,growth,[3]; 10 µM unless noted,102%
same,growth,[4]; 10 µM unless noted,101%
same,growth,[5]; 10 µM unless noted,109%
same,growth,[6]; 10 µM unless noted,102%
same,growth,[19],88.2%
same,growth,[7]; 10 µM unless noted,104%
same,growth,[8]; 10 µM unless noted,102%
same,growth,[9]; 10 µM unless noted,120%
same,growth,[10]; 10 µM unless noted,112%
same,growth,[20],92%
same,growth,[11]; 10 µM unless noted,97.7%
same,growth,[12]; 10 µM unless noted,99.9%
same,growth,[13]; 10 µM unless noted,115%
same,growth,[14]; 10 µM unless noted,108%
same,growth,[15]; 10 µM unless noted,106%
same,growth,[16]; 10 µM unless noted,97.3%
same,growth,[17]; 10 µM unless noted,102%

# Source: PubChem BioAssay (NCI)
